Laboratory results from PubChem BioAssay (Tox21).
Results filed as inconclusive are left out. Calls of active or inactive are those of the source. Unless noted, calls come from the whole dose curve; as a rule, active = well fitted curve in the direction sought with a large enough effect in the repeat runs; inconclusive = weak or mixed curves; inactive = flat fitted curve, though single readings scatter.

Legend:
[1] = qHTS assay to test for compound auto fluorescence at 535 nm (green) in HEK293 cells (AID 720680)
[2] = qHTS assay to test for compound auto fluorescence at 460 nm (blue) in HEK293 cell free culture (AID 720681)
How it was run: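 Compounds were added to cell-free DMEM with 10% FBS and fluorescence read directly. The blue channel used 405 nm excitation and 460 nm emission, with triamterene as the reference fluorophore.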

[3] = qHTS assay to test for compound auto fluorescence at 535 nm (green) in HEK293 cell free culture (AID 720682)
How it was run: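 DMEM + 10% FBS, cell-free; cpd or DMSO pinned in; Ex485/Em535 read; output as fluorescein-equivalent signal.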

[4] = qHTS assay to test for compound auto fluorescence at 590 nm (red) in HEK293 cell free culture (AID 720683)
How it was run: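 Cell-free wells of DMEM with 10% FBS received compound, and intrinsic fluorescence was read at excitation/emission 540/590 nm. Values expressed as equivalence to Rose Bengal sodium.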

[5] = qHTS assay to test for compound auto fluorescence at 590 nm (red) in HepG2 cell free culture (AID 720684)
How it was run: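 Compounds are added to culture medium (MEM, 10% FBS) lacking cells, then fluorescence is read at excitation 540 nm, emission 590 nm, with Rose Bengal sodium as the equivalency standard.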

[6] = qHTS assay to test for compound auto fluorescence at 460 nm (blue) in HepG2 cell free culture (AID 720685)
How it was run: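 Compound (23 nL) or DMSO pinned into cell-free MEM with 10% FBS; blue fluorescence read at 405/460 nm excitation/emission, expressed as auto-fluorescence equivalency to triamterene.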

[7] = qHTS assay to test for compound auto fluorescence at 460 nm (blue) in HepG2 cells (AID 720687)
How it was run: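 HepG2 cells in MEM with 10% FBS, attached overnight at 37 C, were exposed to compound or DMSO for 1 hr at 37 C, 5% CO2. Blue fluorescence was read at 405/460 nm, with triamterene as reference fluorophore.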

[8] = biological target: Glucocorticoid receptor (Homo sapiens) (UniProt P04150); assay: qHTS assay to identify small molecule agonists of the glucocorticoid receptor (GR) signaling pathway (AID 720691; active = well fitted activation curve with a large enough effect in the signal ratio in the repeat runs, not every such curve was filed as active; the % refers to the signal ratio)
How it was run: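 Fluorescence intensity from LiveBLAzer B/G FRET substrate (2 h, room temperature) reports beta-lactamase expression driven by the glucocorticoid response element in GR-bla HeLa cells after 18 h compound exposure at 37 C.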

[9] = biological target: Glucocorticoid receptor (Homo sapiens) (UniProt P04150); assay: qHTS assay to identify small molecule antagonists of the glucocorticoid receptor (GR) signaling pathway (AID 720692; active = well fitted inhibition curve with a large enough effect in the signal ratio in the repeat runs, not every such curve was filed as active; the % refers to the signal ratio)
How it was run: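 HeLa GR-bla cells; cmpd + dex 5 nM final, 18 h 37 C; LiveBLAzer B/G FRET substrate 2 h RT; fluorescence intensity read. Antagonist mode, qHTS.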

[10] = qHTS assay to test for compound auto fluorescence at 535 nm (green) in HepG2 cell free culture (AID 720686)
% is set by controls: 0 for no effect and ±100 for the full control effect.

Chain of Glucocorticoid receptor (Homo sapiens) (P04150 whole entry, looked up): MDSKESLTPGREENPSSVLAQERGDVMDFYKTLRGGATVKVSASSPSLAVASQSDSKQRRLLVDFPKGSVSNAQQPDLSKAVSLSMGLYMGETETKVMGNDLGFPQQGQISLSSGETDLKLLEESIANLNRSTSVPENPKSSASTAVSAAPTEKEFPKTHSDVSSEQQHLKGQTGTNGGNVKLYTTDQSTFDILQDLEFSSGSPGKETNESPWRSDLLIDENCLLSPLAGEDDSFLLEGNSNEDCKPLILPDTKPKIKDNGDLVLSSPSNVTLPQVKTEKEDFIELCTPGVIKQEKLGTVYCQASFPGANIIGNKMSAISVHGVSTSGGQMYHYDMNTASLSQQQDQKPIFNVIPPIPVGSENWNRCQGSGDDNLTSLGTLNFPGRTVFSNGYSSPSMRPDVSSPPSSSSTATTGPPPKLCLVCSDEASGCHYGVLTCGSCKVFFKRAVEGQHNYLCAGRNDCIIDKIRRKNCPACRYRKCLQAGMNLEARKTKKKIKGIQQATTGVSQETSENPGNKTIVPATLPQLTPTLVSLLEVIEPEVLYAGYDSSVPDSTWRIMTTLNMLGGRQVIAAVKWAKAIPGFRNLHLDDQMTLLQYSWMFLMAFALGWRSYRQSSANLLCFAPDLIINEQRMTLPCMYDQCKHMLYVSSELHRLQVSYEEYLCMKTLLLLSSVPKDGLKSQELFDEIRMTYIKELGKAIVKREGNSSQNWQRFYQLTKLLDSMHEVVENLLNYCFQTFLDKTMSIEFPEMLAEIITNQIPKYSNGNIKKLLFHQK

CC1=CC[C@@]23C[C@@H]1C(C)(C)[C@@H]2CC[C@H]3C
inactive: outcome [1] | Potency [2] | outcome [3] | outcome [4] | outcome [5] | Potency [6] | Potency [7] | Potency [8] | Potency [9]

CNC1CCCN(c2c(F)cc3c(=O)c(C(=O)O)cn(C4CC4)c3c2OC)C1 (stereo not drawn)
inactive: outcome [1] | Potency [2] | outcome [3] | outcome [4] | outcome [5] | outcome [10] | Potency [7]

CCCCOC(=O)CCCCC(=O)OCCCC
inactive: outcome [1] | Potency [2] | outcome [3] | outcome [4] | Potency [6] | outcome [10] | Potency [7] | Potency [8] | Potency [9]

CC(C)C(O)C(C)(C)CO (stereo not drawn)
inactive: outcome [1] | Potency [2] | outcome [3] | outcome [4] | Potency [6] | outcome [10] | Potency [7] | Potency [8]

CC[C@@H](CO)NCCN[C@@H](CC)CO
inactive: fluorescence, % of fluorescein [1] -0.0101% [at 18.6 µM] | fluorescence, % of fluorescent control [2] 0.0181% [at 18.6 µM] | activity change [3] 0.014% [at 18.6 µM] | fluorescence, % of Rose Bengal [5] 0.0051% [at 18.6 µM] | fluorescence, % of fluorescent control [6] 0.0488% [at 18.6 µM] | fluorescence, % of fluorescein control [10] 0.0013% [at 18.6 µM] | fluorescence, % of fluorescent control [7] -0.0204% [at 18.6 µM]

Nc1c(Cl)cc(Cl)cc1[N+](=O)[O-]
inactive: outcome [1] | Potency [2] | outcome [3] | outcome [4] | Potency [6] | outcome [10] | Potency [7]

CCSC(=O)N(CC)CC
inactive: outcome [1] | Potency [2] | outcome [3] | outcome [4] | outcome [10] | Potency [7] | Potency [8] | Potency [9]

CCN(CC)C(=O)/C(C#N)=C/c1cc(O)c(O)c([N+](=O)[O-])c1
inactive: outcome [1] | Potency [2] | outcome [3] | outcome [4] | Potency [6] | Potency [7]

FC(F)(F)C(F)(F)C(F)(F)C(F)(F)CCI
inactive: outcome [1] | Potency [2] | outcome [3] | outcome [4] | Potency [6] | outcome [10] | Potency [7] | Potency [8] | Potency [9]

COc1cc(S(=O)(=O)Nc2ccccc2)c(OC)cc1N
inactive: outcome [1] | Potency [2] | outcome [3] | outcome [4] | outcome [10] | Potency [7] | Potency [8] | Potency [9]

CC(=O)OCC(C)C
inactive: outcome [1] | Potency [2] | outcome [3] | outcome [4] | Potency [6] | Potency [7] | Potency [9]

O=C(Nc1ccc(C(=O)O)c(O)c1)c1ccccc1
inactive: outcome [1] | Potency [2] | outcome [3] | outcome [4] | outcome [10] | Potency [7]

CCCCCCCCCCCSCC(=O)O
inactive: outcome [1] | Potency [2] | outcome [3] | outcome [5] | Potency [6] | outcome [10] | Potency [7]

Cc1ccc2c(c1)CCCN2
inactive: outcome [1] | Potency [2] | outcome [3] | outcome [5] | Potency [6] | outcome [10] | Potency [7] | Potency [8]

CC(C)N=C=NC(C)C
inactive: outcome [1] | Potency [2] | outcome [3] | outcome [4] | Potency [6] | outcome [10] | Potency [7] | Potency [8] | Potency [9]

C/C(C=O)=C\c1ccccc1
inactive: outcome [1] | Potency [2] | outcome [3] | outcome [4] | Potency [6] | Potency [7]

CC(=O)c1ccc[nH]1
inactive: outcome [1] | Potency [2] | outcome [3] | outcome [4] | Potency [6] | outcome [10] | Potency [7] | Potency [8]

Cc1cc(CCC(=O)OCCOCCOCCOC(=O)CCc2cc(C)c(O)c(C(C)(C)C)c2)cc(C(C)(C)C)c1O
inactive: outcome [1] | Potency [2] | outcome [3] | outcome [4] | Potency [6] | outcome [10] | Potency [7] | Potency [8]

CC[C@H]1OC(=O)[C@H](C)[C@@H](O[C@H]2C[C@@](C)(OC)[C@@H](O)[C@H](C)O2)[C@H](C)[C@@H](O[C@@H]2O[C@H](C)C[C@H](N(C)C)[C@H]2O)[C@](C)(O)C[C@@H](C)CN(C)[C@H](C)[C@@H](O)[C@]1(C)O
inactive: outcome [1] | Potency [2] | outcome [3] | outcome [5] | Potency [6] | outcome [10] | Potency [7]

BrC(Br)C(Br)Br
inactive: outcome [1] | Potency [2] | outcome [3] | outcome [4] | Potency [6] | outcome [10] | Potency [7] | Potency [8]

CC1CCCC(=O)C1=O (stereo not drawn)
inactive: outcome [1] | Potency [2] | outcome [3] | outcome [4] | Potency [6] | outcome [10] | Potency [7] | Potency [8]

CCC(CO)(CO)[N+](=O)[O-]
inactive: outcome [1] | Potency [2] | outcome [3] | outcome [4] | Potency [6] | outcome [10] | Potency [7] | Potency [8]

O=C(O)CCC(=O)c1ccc(-c2ccccc2)cc1
inactive: fluorescence, % of fluorescein [1] -0.008% [at 18.6 µM] | fluorescence, % of fluorescent control [2] 0.0648% [at 18.6 µM] | activity change [3] 0.0155% [at 18.6 µM] | fluorescence, % of fluorescent control [4] 0.387% [at 18.6 µM] | fluorescence, % of fluorescent control [6] -0.0525% [at 18.6 µM] | fluorescence, % of fluorescein control [10] -0.127% [at 18.6 µM] | fluorescence, % of fluorescent control [7] -0.0799% [at 18.6 µM] | Potency [8]

CCCCCCCC(=O)OCCCCCC
inactive: outcome [1] | Potency [2] | outcome [3] | outcome [4] | Potency [6] | outcome [10] | Potency [7] | Potency [8]

COC(CC(C)CCCC(C)(C)O)OC (stereo not drawn)
inactive: outcome [1] | Potency [2] | outcome [3] | outcome [4] | Potency [6] | outcome [10] | Potency [7] | Potency [8] | Potency [9]
